Assay [1] deals with Cytochrome P450 3A4 (Homo sapiens) (UniProt P08684). In words: qHTS Assay for Activators of Cytochrome P450 3A4 (AID 885). Also: nearly all actives have a fitted effect of over 65% in size. The method, boiled down:
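Human CYP3A4 dealkylates Luciferin-PPXE to luciferin, which luciferase detection converts to light. Substrate was at its KM (25uM), buffer 200mM KPO4, reaction 60 min at RT.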
Background: Quantitative high-throughput screening tests each substance at several concentrations.

Assay [2] can be described thus: Confirmation and Secondary Assay for Modulators of Hemoglobin Beta Chain Splicing at IVS2 654 locus (AID 910).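 Also: HeLa cells stably carrying EGFP split by mutant beta-globin IVS2-654 intron; % of control where 0% means no effect.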 The method, boiled down: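 HeLa cells stably expressing EGFP interrupted by β-globin IVS2-654 intron, seeded overnight in Opti-MEM/2% FCS, then treated 2 days at 37 °C. Restored splicing read as total peak GFP intensity per well by laser scanning cytometry (488 nm excitation, 500–520 nm emission); 500 nM antisense PNA as control.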

Assay [3] can be described thus: Confirmation and Secondary Assay for Modulators of Hemoglobin Beta Chain Splicing at IVS2 705 locus (AID 930).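 Also: HeLa cells stably expressing the EGFP-705 splicing reporter; GFP fluorescence per well restored by corrected splicing of the IVS2-705 intron in EGFP; % of control where 0% means no effect.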 The method, boiled down: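 First, HeLa EGFP-705 cells are seeded at 500/well in Optimem with 2% FCS and left overnight. Next, compound or DMSO is added for 2 days. Finally wells are laser-scanned and total peak GFP intensity scored.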
Assay [4] is described as follows: qHTS Assay for Lipid Storage Modulators (AID 1519; calls by dose curve). Particulars: Drosophila S3 cells, BODIPY lipid droplet/cell ratio, laser cytometry, cells loaded with oleic acid; for activity change, negative = inhibition: at 57.5 µM (top of the series). The method, boiled down:
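Cells seeded at 5,000 per well were treated with compounds over a concentration series and loaded with oleic acid (400 uM, as added). Lipid droplet fluorescence (488 nm excitation, 500-530 nm channel) was read by laser-scanning cytometry and normalized to 20 uM Triacsin C.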

Assay [5] deals with Rap guanine nucleotide exchange factor 3 (Homo sapiens) (UniProt O95398). Kind of assay: Confirmatory qHTS for antagonist of cAMP-regulated guanine nucleotide exchange factor 3 (EPAC1) (AID 1645880).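 Also: plate controls were DMSO only for no effect and full effect of the ATA control for full effect; nearly all actives have a fitted effect of over 55% in size.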 The method, boiled down:
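Released BODIPY-GDP fluoresces less than Rap1-bound BODIPY-GDP; the signal is followed at 480/540 nm at 5-min intervals over 30 min, after 5 min at room temperature. Reactions contain 100 nM EPAC1, 250 nM RAP1B-BODIPY-GDP and 50 uM GDP; results are normalized to ATA and DMSO.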

Assay [6] shares this target. In words: Confirmatory qHTS for agonist of cAMP-regulated guanine nucleotide exchange factor 3 (EPAC1) (AID 1645881).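 Also: EPAC1 catalysed release of BODIPY-GDP from Rap1B seen as fluorescence loss; 100% = effect of cAMP agonist control; nearly all actives have a fitted effect of over 75% in size.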
Assay [7] deals with Rap guanine nucleotide exchange factor 4 (Homo sapiens) (UniProt Q8WZA2). Kind of assay: Confirmatory qHTS for agonist of cAMP-regulated guanine nucleotide exchange factor 4 (EPAC2) (AID 1645884).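 Also: nucleotide exchange releases bodipy-GDP from Rap1 and this lowers its fluorescence; % is scaled to controls: 0 for no effect and ±100 for the full control effect; nearly all actives have a fitted effect of over 65% in size.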
Rap guanine nucleotide exchange factor 4 (Homo sapiens), sequence (Q8WZA2 whole entry, looked up): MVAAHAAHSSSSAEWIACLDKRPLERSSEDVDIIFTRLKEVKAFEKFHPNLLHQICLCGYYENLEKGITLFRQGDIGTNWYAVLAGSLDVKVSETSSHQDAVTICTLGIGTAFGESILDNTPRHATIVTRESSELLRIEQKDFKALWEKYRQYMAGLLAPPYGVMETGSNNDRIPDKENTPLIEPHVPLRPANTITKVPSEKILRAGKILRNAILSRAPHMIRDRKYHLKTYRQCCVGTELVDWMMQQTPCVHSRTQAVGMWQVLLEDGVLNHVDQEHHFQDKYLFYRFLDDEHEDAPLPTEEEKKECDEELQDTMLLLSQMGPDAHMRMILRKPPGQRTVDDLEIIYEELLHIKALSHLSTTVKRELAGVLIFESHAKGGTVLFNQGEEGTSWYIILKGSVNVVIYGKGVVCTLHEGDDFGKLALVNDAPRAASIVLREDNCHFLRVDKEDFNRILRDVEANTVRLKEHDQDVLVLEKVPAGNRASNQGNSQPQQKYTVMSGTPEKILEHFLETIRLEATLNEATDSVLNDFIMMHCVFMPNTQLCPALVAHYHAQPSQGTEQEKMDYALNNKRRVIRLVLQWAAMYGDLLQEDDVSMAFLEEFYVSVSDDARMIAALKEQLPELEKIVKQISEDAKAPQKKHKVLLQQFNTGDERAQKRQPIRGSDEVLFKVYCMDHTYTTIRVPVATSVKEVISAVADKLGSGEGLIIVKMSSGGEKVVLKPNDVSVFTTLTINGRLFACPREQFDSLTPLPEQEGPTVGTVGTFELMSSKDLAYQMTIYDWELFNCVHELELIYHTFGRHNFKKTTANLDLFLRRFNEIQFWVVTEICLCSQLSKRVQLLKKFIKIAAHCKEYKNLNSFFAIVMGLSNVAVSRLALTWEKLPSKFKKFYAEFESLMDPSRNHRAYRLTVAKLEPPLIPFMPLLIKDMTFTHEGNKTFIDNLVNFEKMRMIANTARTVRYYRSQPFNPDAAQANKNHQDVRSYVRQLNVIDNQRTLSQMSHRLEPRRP
Assay [8] has the same target. In words: Confirmatory qHTS for antagonist of cAMP-regulated guanine nucleotide exchange factor 4 (EPAC2) (AID 1645885). Also: potency is read from the fitted curve at half-maximal effect; nearly all actives have a fitted effect of over 25% in size.
The target of assay [9] is Cytochrome P450 3A4 (Homo sapiens) (UniProt P08684). Kind of assay: qHTS Assay for Inhibitors and Substrates of Cytochrome P450 3A4 (AID 884). Also: nearly all actives have a fitted effect of over 50% in size. Also: potency is read from the fitted curve at half-maximal effect. The method, boiled down:
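Luminescent readout of luciferin produced by CYP3A4 (20 nM) dealkylation of Luciferin-PPXE, 25 uM (its KM). NADPH-driven reaction ran 60 min at RT after 10 min compound preincubation; data scaled to 57 uM ketoconazole as 100% inhibition.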

Assay [10] has as its target Ubiquitin carboxyl-terminal hydrolase 1 (Homo sapiens) (UniProt O94782). Kind of assay: Inhibitors of USP1/UAF1: Pilot qHTS (AID 504865). Also: nearly all actives have a fitted effect of over 35% in size. Also: potency is read from the fitted curve at half-maximal effect. The method, boiled down:
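In 50mM HEPES pH 7.8 containing 0.5mM EDTA, 1mM TCEP, 0.1 mg/ml BSA and 0.01% Tween-20, 1nM USP1/UAF1 is exposed to compound for 15 min, then Ub-Rho (150nM final) is added and fluorescence is read over time.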

Assay [11] in a line: NCATS anti-infectives library activity on HEK293 viability as a counter-qHTS vs the C. elegans viability qHTS (AID 1745854). Also: % is scaled to controls: 0 for no effect and ±100 for the full control effect. The method, boiled down: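 CellTiter-Glo luminescence, read on a CCD imager, scored viability of HEK293 cells after 24 hr compound exposure at 37C. Library tested in several concentrations, 1:5 steps, up to 41.7 uM; digitonin served as control.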
The target in assay [12] is Lysosomal acid glucosylceramidase (Homo sapiens) (UniProt P04062). In words: Glucocerebrosidase-p2 (AID 348; in the data active = potency below about 10 µM; also: potency is read from the fitted curve at half-maximal effect). Particulars: purified GBA, blue fluorogenic substrate, 40 min. The method, boiled down:
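Normal human glucocerebrosidase (0.2 nM) with blue fluorogenic substrate (80 uM final) in citrate/phosphate pH 5.9 with 10mM sodium taurocholate, 0.01% tween-20; 40 min RT, NaOH/glycine stop; fluorescence Ex 365/Em 440; AC50 from a titration from 0.6 nM upwards.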

Assay [13] can be described thus: AP1 Signaling Pathway (AID 357; active = well fitted curve in either direction with a large enough effect, not every such curve was filed as active;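 also: ME-180 reporter cells stimulated with EGF at its EC50 level; % is scaled to controls: 0 for no effect and ±100 for the full control effect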). Particulars: ME-180 AP-1-bla reporter, EGF-induced, beta-lactamase ratio, 5 h; at 7.69 µM (top of the series) unless noted. The method, boiled down:
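In this screen, ME-180 cells in Opti-MEM with 0.5% dialyzed FBS received EC50 EGF and compound titrations for 5 h. AP-1 reporter beta-lactamase was detected via CCF4 ratio, giving AC50 for positive and negative modulators.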

The target in assay [14] is Cytochrome P450 1A2 (Homo sapiens) (UniProt P05177). In words: p450-cyp1a2 (AID 410; calls by dose curve; also: potency is read from the fitted curve at half-maximal effect). The method, boiled down: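 20nM CYP1A2, 100uM Luciferin-ME (=Km), 100mM KPO4; cpd 10 min RT; +NADPH regen, 60 min RT; stop/detect 20 min; luminescence. Normalized to furafylline 57 uM = full inhibition.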
A short description of assay [15]: NFAT Signaling Pathway (AID 444; active = well fitted curve in either direction with a large enough effect, not every such curve was filed as active;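 also: carbachol stimulus at about its EC50 of 1 µM final; % is scaled to controls: 0 for no effect and ±100 for the full control effect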). Particulars: Jurkat NFAT-bla M1, carbachol, beta-lactamase ratio, 5 h; at 7.69 µM (top of the series) unless noted. The method, boiled down: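 Jurkat cells with NFAT-driven β-lactamase reporter and co-expressed M1 receptor, stimulated with carbachol (final 1 uM, ~EC50), compound titration, 5 h at 37 °C. CCF4 loaded 1 h at RT; 460/530 nm ratio gave %activity and AC50.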

The nature of assay [16]: Stat Signaling Pathway (AID 446; active = well fitted curve in either direction with a large enough effect, not every such curve was filed as active;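 also: ME-180 cervical cancer cells given 40 pM IL-6 alongside compound; SIE-controlled beta-lactamase reporter measured as 460/530 nm FRET emission ratio; % is scaled to controls: 0 for no effect and ±100 for the full control effect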). Particulars: ME-180 (cervical carcinoma) SIE beta-lactamase reporter, IL-6 stimulated, 5 h; at 7.69 µM (top of the series) unless noted. The method, boiled down:
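Normalization used AC90 stimulation (300 pM IL-6) and AC90 inhibition (125 nM pan-JAK inhibitor at 40 pM IL-6). The underlying signal is SIE-driven beta-lactamase in ME-180 cells after 5 h IL-6 exposure with compound.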

For assay [17], the target named is Glucocorticoid receptor (Homo sapiens) (UniProt P04150). In words: GR-GFP Redistribution (AID 450;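 active = compounds whose dose series gives a full or clear partial fitted curve of increased nuclear translocation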; also: potency is read from the fitted curve at half-maximal effect). Particulars: U2OS GR-GFP nuclear translocation, laser cytometry, 2 h.
Glucocorticoid receptor (Homo sapiens), sequence (P04150 whole entry, looked up, the tested form may be a part): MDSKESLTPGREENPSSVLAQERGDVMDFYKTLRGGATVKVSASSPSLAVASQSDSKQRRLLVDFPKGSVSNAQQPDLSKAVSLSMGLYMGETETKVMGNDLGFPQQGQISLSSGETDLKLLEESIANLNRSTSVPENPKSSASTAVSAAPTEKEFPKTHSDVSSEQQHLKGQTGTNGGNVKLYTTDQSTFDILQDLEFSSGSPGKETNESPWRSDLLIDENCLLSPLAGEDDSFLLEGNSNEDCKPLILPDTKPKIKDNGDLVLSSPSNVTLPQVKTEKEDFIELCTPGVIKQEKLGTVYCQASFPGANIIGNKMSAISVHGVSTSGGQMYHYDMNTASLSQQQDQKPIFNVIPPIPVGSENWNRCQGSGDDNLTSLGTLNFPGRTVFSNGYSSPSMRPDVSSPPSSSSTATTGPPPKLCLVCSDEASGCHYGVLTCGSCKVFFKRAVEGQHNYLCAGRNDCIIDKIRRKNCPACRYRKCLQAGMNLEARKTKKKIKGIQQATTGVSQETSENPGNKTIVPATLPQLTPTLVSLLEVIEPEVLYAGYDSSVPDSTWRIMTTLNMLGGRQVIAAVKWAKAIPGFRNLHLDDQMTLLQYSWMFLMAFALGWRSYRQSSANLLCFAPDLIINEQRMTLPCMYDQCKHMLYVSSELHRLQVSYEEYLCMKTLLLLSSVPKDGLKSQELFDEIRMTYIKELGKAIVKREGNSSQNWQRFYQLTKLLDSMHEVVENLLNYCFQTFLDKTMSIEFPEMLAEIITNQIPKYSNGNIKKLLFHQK
The target is the same in assay [18]. Kind of assay: GR-EFC Redistribution (AID 451; calls by dose curve; also: potency is read from the fitted curve at half-maximal effect). Particulars: CHO-K1 GR-EFC translocation, beta-gal luminescence, 2 h. The method, boiled down: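 CHO-K1 cells expressing nuclear EA and GR-ED fragments of b-gal; compounds titrated up to 46 uM final, 2 h at 37 C. GR nuclear translocation read as complemented b-gal luminescence after 1 h RT detection.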
Assay [19] addresses Mitogen-activated protein kinase 10 (Mus musculus) (UniProt Q61831). Kind of assay: JNK3 AlphaScreen Assay (AID 530; active = well fitted curve in either direction with a large enough effect, not every such curve was filed as active). The method, boiled down:
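HepG2 lysate (IL-1b/TNFa pre-activated) + biotin-GST-cJun 1-79 + anti-pSer73 cJun; cpd titration, 15 min RT; ATP 10 uM start; Tris pH 7.6, MgCl2, DTT, vanadate; beads in EDTA buffer; AlphaScreen.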
(Alpha assays give light when donor and acceptor beads are brought close together.)

For assay [20], the target named is 3',5'-cyclic-AMP phosphodiesterase 4B (Homo sapiens) (UniProt Q07343). Kind of assay: qHTS Assay for Inhibitors of PDE-IV (AID 607; active = well fitted activation curve with a large enough effect in the main read-out, with a control signal flat, not every such curve was filed as active; also: % of control where 0% means no effect). The method, boiled down: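 HEK293 ACTOne cells with CNG channel (1000/well), endogenous PDE4; membrane potential dye, compounds up to 22.9 uM final. Fluorescence Ex 535/Em 590; RO 20-1724 (100 uM final) as reference.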
The target of assay [21] is Dual specificity protein kinase CLK4 (Homo sapiens) (UniProt Q9HAZ1). Kind of assay: qHTS Assay for Inhibitors of CDC-like Kinase 4 (Kinase-Glo Assay) (AID 1770). Also: nearly all actives have a fitted effect of over 65% in size. Also: potency is read from the fitted curve at half-maximal effect. The method, boiled down:
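Substrate mix (RS peptide 100 uM, ATP 1 uM) dispensed, compound pinned in, then Clk4 added to 25 nM final. Incubated 4.5 h at RT; Kinase-Glo reagent added, luminescence read after 5 min.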

Assay [22] shares this target. In words: qHTS Assay for Inhibitors of CDC-like Kinase 4 (ADP-Glo Assay) (AID 1771). Also: nearly all actives have a fitted effect of over 70% in size. Also: potency is read from the fitted curve at half-maximal effect. The method, boiled down: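 25 nM Clk4, 100 uM RS peptide, 1 uM ATP (final); 2 mM MgCl2, 0.5 mM EGTA, 2.5 mM DTT, 0.01% Triton X-100; 1 hr RT. ADP-Glo readout: ATP depletion 45 min, conversion/luciferase 30 min, luminescence.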
Assay [23] shares this target. Kind of assay: qHTS Assay for Inhibitors of CDC-like Kinase 4 (ADP-FP Assay) (AID 1795).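 Also: recombinant human CLK4 phosphorylating RS repeat peptide at 1 µM ATP; % is scaled to controls: 0 for no effect and ±100 for the full control effect; nearly all actives have a fitted effect of over 60% in size.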 The method, boiled down:
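Clk4 6.25 nM; RS peptide 100 uM; ATP 1 uM; 25 mM Tris pH 7.5, 10 mM MgCl2; 1 h reaction. ADP detected via antibody/orange tracer FP displacement; TG003 positive control.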

Setting [24] is: measured here: cell count channel max response.
Where [25] appears, read: measured here: lipid channel max response.

Records with an inconclusive call do not appear. The source made the active and inactive calls. Unless noted, calls follow the shape of the dose curve; as a rule, active = well fitted curve in the direction sought with a large enough effect; inconclusive = small, poorly fitted or top-dose-only effect, or another doubt; inactive = no such curve, though single readings can be large; an effect the other way counts as inactive or inconclusive.

Dual specificity protein kinase CLK4 (Homo sapiens), sequence (Q9HAZ1 whole entry, looked up): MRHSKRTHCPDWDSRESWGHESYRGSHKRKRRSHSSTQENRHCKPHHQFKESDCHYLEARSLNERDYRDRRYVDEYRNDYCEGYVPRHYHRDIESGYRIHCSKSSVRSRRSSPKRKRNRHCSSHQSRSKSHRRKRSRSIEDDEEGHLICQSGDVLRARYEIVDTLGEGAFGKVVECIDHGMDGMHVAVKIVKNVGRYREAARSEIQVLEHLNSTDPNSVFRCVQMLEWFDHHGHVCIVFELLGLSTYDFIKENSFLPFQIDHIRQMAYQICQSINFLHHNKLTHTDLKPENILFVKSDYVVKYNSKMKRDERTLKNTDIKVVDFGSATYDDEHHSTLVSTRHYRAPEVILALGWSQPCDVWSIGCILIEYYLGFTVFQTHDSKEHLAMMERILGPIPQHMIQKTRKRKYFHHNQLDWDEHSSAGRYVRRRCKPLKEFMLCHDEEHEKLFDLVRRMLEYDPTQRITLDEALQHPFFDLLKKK
Rap guanine nucleotide exchange factor 3 (Homo sapiens), sequence (O95398 whole entry, looked up): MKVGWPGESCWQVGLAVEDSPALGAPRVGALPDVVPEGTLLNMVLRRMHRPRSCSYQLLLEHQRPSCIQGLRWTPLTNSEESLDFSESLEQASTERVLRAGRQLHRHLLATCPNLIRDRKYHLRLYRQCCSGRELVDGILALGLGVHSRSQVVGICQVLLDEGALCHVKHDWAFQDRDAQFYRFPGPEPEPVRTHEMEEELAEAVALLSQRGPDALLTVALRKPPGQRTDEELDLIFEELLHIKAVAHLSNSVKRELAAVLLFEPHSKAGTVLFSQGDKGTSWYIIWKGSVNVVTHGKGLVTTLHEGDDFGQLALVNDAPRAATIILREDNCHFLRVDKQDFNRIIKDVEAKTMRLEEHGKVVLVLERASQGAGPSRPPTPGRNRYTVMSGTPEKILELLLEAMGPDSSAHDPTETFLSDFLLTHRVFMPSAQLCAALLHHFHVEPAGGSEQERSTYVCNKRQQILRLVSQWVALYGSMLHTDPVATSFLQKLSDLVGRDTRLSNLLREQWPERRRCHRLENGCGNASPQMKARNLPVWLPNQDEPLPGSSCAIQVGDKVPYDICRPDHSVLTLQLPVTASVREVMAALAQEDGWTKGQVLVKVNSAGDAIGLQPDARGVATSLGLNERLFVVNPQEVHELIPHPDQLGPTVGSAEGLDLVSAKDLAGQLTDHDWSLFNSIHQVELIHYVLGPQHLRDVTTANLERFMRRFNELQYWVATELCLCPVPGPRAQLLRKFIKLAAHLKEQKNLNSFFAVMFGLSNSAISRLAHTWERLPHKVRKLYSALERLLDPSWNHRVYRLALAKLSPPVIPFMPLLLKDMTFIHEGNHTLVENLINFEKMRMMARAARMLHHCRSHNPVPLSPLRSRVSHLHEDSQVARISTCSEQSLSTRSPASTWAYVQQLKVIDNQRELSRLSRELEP
Ubiquitin carboxyl-terminal hydrolase 1 (Homo sapiens), sequence (O94782 whole entry, looked up): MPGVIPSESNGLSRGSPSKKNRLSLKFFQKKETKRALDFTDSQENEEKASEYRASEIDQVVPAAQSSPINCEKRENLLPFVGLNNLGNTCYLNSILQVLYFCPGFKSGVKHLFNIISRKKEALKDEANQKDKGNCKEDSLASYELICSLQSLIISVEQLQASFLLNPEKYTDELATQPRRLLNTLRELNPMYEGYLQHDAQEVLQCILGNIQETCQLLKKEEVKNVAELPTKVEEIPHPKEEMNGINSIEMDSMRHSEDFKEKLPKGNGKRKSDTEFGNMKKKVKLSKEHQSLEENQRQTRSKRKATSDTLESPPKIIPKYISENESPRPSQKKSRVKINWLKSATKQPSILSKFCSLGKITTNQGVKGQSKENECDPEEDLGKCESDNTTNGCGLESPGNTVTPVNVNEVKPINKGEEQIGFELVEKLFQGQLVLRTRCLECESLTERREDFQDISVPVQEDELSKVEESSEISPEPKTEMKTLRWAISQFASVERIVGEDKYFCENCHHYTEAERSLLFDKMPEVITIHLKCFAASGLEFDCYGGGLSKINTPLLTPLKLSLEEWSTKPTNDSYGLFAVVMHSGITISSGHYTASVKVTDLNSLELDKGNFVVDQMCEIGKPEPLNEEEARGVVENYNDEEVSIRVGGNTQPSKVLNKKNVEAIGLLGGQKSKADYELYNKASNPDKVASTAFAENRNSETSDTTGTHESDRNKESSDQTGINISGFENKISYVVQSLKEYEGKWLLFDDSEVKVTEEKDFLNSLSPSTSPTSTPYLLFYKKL
Cytochrome P450 3A4 (Homo sapiens), sequence (P08684 whole entry, looked up): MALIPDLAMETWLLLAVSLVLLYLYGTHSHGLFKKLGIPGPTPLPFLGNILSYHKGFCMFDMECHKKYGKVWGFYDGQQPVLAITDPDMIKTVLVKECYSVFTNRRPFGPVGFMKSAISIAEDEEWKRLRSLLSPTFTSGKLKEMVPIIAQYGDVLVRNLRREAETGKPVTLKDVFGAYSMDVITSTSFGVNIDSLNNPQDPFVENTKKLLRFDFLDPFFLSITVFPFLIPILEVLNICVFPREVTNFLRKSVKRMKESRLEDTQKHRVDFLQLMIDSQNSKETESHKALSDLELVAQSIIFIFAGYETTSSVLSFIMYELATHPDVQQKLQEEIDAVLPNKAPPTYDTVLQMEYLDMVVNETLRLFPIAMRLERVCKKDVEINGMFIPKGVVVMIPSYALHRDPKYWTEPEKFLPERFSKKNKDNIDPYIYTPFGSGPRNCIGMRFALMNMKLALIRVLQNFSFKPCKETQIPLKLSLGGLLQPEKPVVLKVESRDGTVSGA
Lysosomal acid glucosylceramidase (Homo sapiens), sequence (P04062 whole entry, looked up): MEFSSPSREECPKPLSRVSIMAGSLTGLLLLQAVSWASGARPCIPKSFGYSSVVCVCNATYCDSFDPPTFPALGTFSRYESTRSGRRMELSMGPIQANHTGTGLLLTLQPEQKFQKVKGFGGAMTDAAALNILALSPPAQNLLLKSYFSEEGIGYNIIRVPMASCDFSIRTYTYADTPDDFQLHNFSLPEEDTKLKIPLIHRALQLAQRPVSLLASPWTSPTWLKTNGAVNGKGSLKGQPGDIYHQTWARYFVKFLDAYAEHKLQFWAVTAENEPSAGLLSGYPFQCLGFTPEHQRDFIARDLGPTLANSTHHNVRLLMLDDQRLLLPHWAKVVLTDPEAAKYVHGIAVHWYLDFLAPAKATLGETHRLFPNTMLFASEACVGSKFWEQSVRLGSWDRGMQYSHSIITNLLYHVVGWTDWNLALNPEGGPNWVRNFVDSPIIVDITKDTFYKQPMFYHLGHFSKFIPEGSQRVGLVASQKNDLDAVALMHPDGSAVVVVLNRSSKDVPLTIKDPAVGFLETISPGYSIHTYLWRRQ

For the molecule `CC1(C)C(O)CC[C@]2(C)C1CC[C@@]1(C)C2C(=O)C=C2[C@@H]3C[C@@](C)(C(=O)O)CC[C@@]3(C)CCC21C` (some centres not stated), the Potency result in assay [1], in assay [2], in [5], in assay [6] and in assay [7] was “inactive” throughout. In addition, the result in assay [3] was inactive. In assay [4], the activity change, negative = inhibition is 9.4% (inactive). Besides, the max response came to 16.2% in assay [4] (setting [24]) and 28.1% in assay [4] (setting [25]). Further, the Potency in assay [8] is 4.94 µM (active).

Regarding `COC(=O)c1c(OC)cc2c(c1C)Oc1c(Cl)c(O)c(Cl)c(C)c1C(=O)O2`, the Potency in assay [9] was 1.58 µM (active); in assay [10], 56.2 µM (active); in [8], 8.79 µM (active). The Potency entry in assay [1], in assay [2], in assay [6] and in assay [7] was “inactive” throughout. The result in [3] was inactive. Moreover, the activity change, negative = inhibition in [4] is 6.08% (inactive). Further, the max response in assay [4] (setting [24]) is -4.22%; in assay [4] (setting [25]) it was -5.08%.

With `C[n+]1cccc(C(=O)[O-])c1`, the Potency entry in [9], in assay [2] and in [10] was “inactive” in each case. Also, the molecule was classed as inactive in assay [3] and in assay [11]. For the same molecule, the activity change, negative = inhibition in assay [4] is 6.06% (inactive). In addition, the max response is -1.12% in assay [4] (setting [24]) and 2.73% in assay [4] (setting [25]).

In the case of `COCCn1c(=O)c(CCc2ccccc2)nc2cnc(Oc3ccc(OC)cc3)nc21`, the Potency in [12] is > 11.4 µM (inactive); in [14] it was 15.8 µM (active); in [17] it was > 9.22 µM (inactive); in assay [18], > 46 µM (inactive); in assay [9] it was 3.16 µM (active). Also, the figures for the activity change, negative = inhibition in assay [13], in assay [15] and in assay [4] were -14.8% (inactive), 2.36% (inactive) and -2.61% (inactive), respectively. The activity, negative = inhibition in assay [16] is -17% (inactive). Besides, the Potency result in assay [19], in [20], in assay [1], in [21], in assay [22] and in assay [23] was “inactive” in each case. Moreover, the Potency entry in assay [10] was “inactive”. Besides, the results for the max response in assay [4] (setting [24]) and in assay [4] (setting [25]) were 5.1% and 2.19%, respectively.

For `COc1cc(O)c(C(=O)/C=C/c2ccc(OC)c(O)c2)c(OC)c1`, the Potency in assay [9] is 6.31 µM (active). For the same molecule, the Potency entry in [1] and in assay [6] was “inactive” in each case. Further, the outcome in assay [3] was inactive. For the same molecule, in assay [4], the activity change, negative = inhibition is -24.7% (inactive). The max response in [4] (setting [24]) is -3.92%; in assay [4] (setting [25]), -25.6%.

Take `COCCNc1ncnc2ccc(-c3ccc(N(C)C)cc3)cc12`: the Potency in assay [12] was > 11.4 µM (inactive); in assay [14] it was 0.251 µM (active); in assay [17], > 46 µM (inactive); in assay [18] it was > 46 µM (inactive); in assay [9], 7.94 µM (active); in assay [21], 8.91 µM (active). Moreover, the Potency in assay [22] was 10 µM (active). The activity change, negative = inhibition in assay [13] was -29.4% (inactive); in assay [15], 4.01% (inactive); in assay [4], -6.08% (inactive). Further, the activity, negative = inhibition in assay [16] is -5.06% (inactive). Besides, the Potency result in assay [19], in assay [20], in [1], in assay [23] and in [10] was “inactive” throughout. The max response in assay [4] (setting [24]) is -1.3%; in assay [4] (setting [25]) it was -8.9%.

(Values after PubChem BioAssay (NCATS).)
